Measured values as given in the supplement of paper PMC12645437, “Orthogonal IMiD-Degron Pairs Induce Selective Protein Degradation in Cells” (ACS Chemical Biology, 2025).
Over roughly 8,300 sequences, “log2 fold change of degron read counts, EGFP-low vs EGFP+ sorted cells (limma voom), compound-induced degradation” has its median near -1.1; the highest 2% begin near 3.2. The sample holds the highest values, similar sequences and a random draw of the others, so the mix is not that of the screen.

T1: CRBN, Q96SW2
T1 chain: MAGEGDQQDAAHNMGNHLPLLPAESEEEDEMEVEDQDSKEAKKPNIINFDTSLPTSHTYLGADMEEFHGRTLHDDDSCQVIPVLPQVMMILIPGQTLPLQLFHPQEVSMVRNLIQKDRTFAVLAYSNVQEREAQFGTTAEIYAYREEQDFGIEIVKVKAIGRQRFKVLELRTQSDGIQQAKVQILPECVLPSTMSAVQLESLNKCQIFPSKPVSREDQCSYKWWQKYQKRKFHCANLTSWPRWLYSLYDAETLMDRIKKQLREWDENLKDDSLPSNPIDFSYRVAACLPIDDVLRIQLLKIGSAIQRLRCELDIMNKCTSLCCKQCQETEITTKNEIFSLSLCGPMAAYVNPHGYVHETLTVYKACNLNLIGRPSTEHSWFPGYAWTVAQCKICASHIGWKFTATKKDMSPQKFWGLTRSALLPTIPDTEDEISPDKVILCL

B1: 46F_47V_49E_50I_52G_53R_54R_55F_67L_, Q9UKT9 (peptide)
chain: FVCEICGRRFTQKGNLLRHIKL
B2: 46L_47W_49P_50I_52G_53F_54I_55C_67L_, Q9UKT9 (peptide)
chain: LWCPICGFICTQKGNLLRHIKL
B3: 46F_47N_49E_50Q_52G_53A_54Q_55F_67L_, Q9UKT9 (peptide)
chain: FNCEQCGAQFTQKGNLLRHIKL
B4: 46L_47T_49N_50Q_52G_53F_54M_55C_67L_, Q9UKT9 (peptide)
chain: LTCNQCGFMCTQKGNLLRHIKL
B5: 46F_47F_49N_50Q_52G_53A_54K_55F_67L_, Q9UKT9 (peptide)
chain: FFCNQCGAKFTQKGNLLRHIKL
B6: 46F_47D_49N_50V_52G_53A_54P_55F_67L_, Q9UKT9 (peptide)
chain: FDCNVCGAPFTQKGNLLRHIKL
B7: 46L_47N_49E_50I_52G_53F_54R_55C_67L_, Q9UKT9 (peptide)
chain: LNCEICGFRCTQKGNLLRHIKL
B8: 46L_47M_49E_50I_52G_53F_54R_55C_67L_, Q9UKT9 (peptide)
chain: LMCEICGFRCTQKGNLLRHIKL
B9: 46L_47H_49E_50I_52G_53F_54R_55C_67L_, Q9UKT9 (peptide)
chain: LHCEICGFRCTQKGNLLRHIKL
B10: 46L_47W_49E_50I_52G_53F_54R_55C_67L_, Q9UKT9 (peptide)
chain: LWCEICGFRCTQKGNLLRHIKL
B11: 46L_47A_49E_50I_52G_53F_54R_55C_67L_, Q9UKT9 (peptide)
chain: LACEICGFRCTQKGNLLRHIKL
B12: 46L_47C_49E_50I_52G_53F_54R_55C_67L_, Q9UKT9 (peptide)
chain: LCCEICGFRCTQKGNLLRHIKL
B13: 46L_47S_49E_50I_52G_53F_54R_55C_67L_, Q9UKT9 (peptide)
chain: LSCEICGFRCTQKGNLLRHIKL
B14: 46L_47Y_49E_50I_52G_53F_54R_55C_67L_, Q9UKT9 (peptide)
chain: LYCEICGFRCTQKGNLLRHIKL
B15: 46L_47D_49E_50I_52G_53F_54R_55C_67L_, Q9UKT9 (peptide)
chain: LDCEICGFRCTQKGNLLRHIKL
B16: 46L_47T_49E_50I_52G_53F_54R_55C_67L_, Q9UKT9 (peptide)
chain: LTCEICGFRCTQKGNLLRHIKL
B17: 46L_47V_49E_50I_52G_53F_54R_55C_67L_, Q9UKT9 (peptide)
chain: LVCEICGFRCTQKGNLLRHIKL
B18: 46L_47G_49E_50I_52G_53F_54R_55C_67L_, Q9UKT9 (peptide)
chain: LGCEICGFRCTQKGNLLRHIKL

Target: T1, CRBN, Q96SW2
Test: log2 fold change of degron read counts, EGFP-low vs EGFP+ sorted cells (limma voom), compound-induced degradation; higher = more compound-induced degradation of the degron-EGFP fusion; degrons are variants of IKZF1/3 zinc finger 2; compound dose not given here
Conditions: Jurkat, 18 h
[1] = compound: compound 19 (5-tert-butyl-thalidomide)
[2] = compound: compound 22 (5-morpholino-thalidomide)
[3] = compound: compound 33 (diphenyl IMiD analogue)
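Also: pooled lentiviral library of zinc finger degron-EGFP fusions in mCherry-positive Jurkat cells, FACS-sorted after compound exposure, with degron abundance counted by next-generation sequencing.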

Row | Sequence | log2 fold change of degron read counts [1] | log2 fold change of degron read counts [2] | log2 fold change of degron read counts [3] | log2 fold change of degron read counts (compound: thalidomide)
1 | B1 | -1.38 | -0.295 | -0.924 | 1.44
2 | B2 | 2.27 | 2.7 | 2.35 | 1.24
3 | B3 | -1.51 | -2.31 | -2.13 | -2.22
4 | B4 | -2.05 | -1.99 | -2.04 | -1.23
5 | B5 | -0.805 | -0.929 | -1.59 | -1.91
6 | B6 | -1.08 | -1.02 | -1.22 | -0.873
7 | B7 | 1.31 | 0.0636 | -0.877 | 0.378
8 | B8 | 0.992 | 0.81 | 2.15 | 2.41
9 | B9 | 2.71 | 2.4 | 1.3 | 1.88
10 | B10 | 3.39 | 3.5 | 2.48 | 1.8
11 | B11 | 3.5 | 2.79 | 0.159 | 1.41
12 | B12 | 2.36 | 2.33 | 1.37 | 2.65
13 | B13 | 2.82 | 2.76 | 0.517 | 1.83
14 | B14 | 3.55 | 3.9 | 2.17 | 1.9
15 | B15 | 0.949 | -0.499 | -0.616 | 0.426
16 | B16 | 1.66 | 2.1 | 1.15 | 2.73
17 | B17 | 2.5 | 2.55 | 1.39 | 3.28
18 | B18 | 2.14 | 1.52 | -0.383 | 0.468
